# Experimental data published in PubChem BioAssay (Tox21).
# Values joined by “and” are separate entries in the source; they are usually repeats but may differ in a detail not shown here. Equal entries are not always repeated. Results filed as inconclusive are left out. Active and inactive are the calls of the source. The call rests on the fitted dose curve; in most records, active means well fitted cell-killing curve with a large enough effect in the repeat runs; inconclusive means weak or mixed curves, or effect the other way; inactive means no such curve, though single readings can be large or run the other way.
# Assay: qHTS assay to identify small molecule agonists of the farnesoid-X-receptor (FXR) signaling pathway - cell viability counter screen (AID 743218); further: nearly all actives have a fitted effect of over 45% in size
# Conditions: FXR-bla HEK293T viability, CellTiter-Glo luminescence, 16 h; series mostly up to 62.6 µM; viability change, negative = cytotoxic: at the top concentration
# Source text: U.S. Tox21 Program National Center for Advancing Translational Sciences [NCATS] NIH Chemical Genomics Center [NCGC] U.S. Environmental Protection Agency [EPA] National Institutes of Environmental Health Sciences [NIEHS] National Toxicology Program [NTP] U.S. Food and Drug Administration [FDA] Tox21 Assay Overview: The farnesoid-X-receptor (FXR), a nuclear hormone receptor, is highly expressed in liver, intestine, kidney and adrenal cortex. Natural ligands of FXR are the bile acids (Cholic acid, Chenodeoxy cholic acid etc). FXR is an important regulator of diverse metabolic pathways, including the bile acid homeostasis, lipid and glucose metabolisms. FXR regulates the expression of target genes by binding either as a monomer or as a heterodimer with the retinoid X receptor (RXR). Numerous studies have reported that FXR exerts protective function during cholestasis, diabetes, liver regeneration, and cancer. To identify compounds that activate FXR signaling, GeneBLAzer FXR-UAS-bla HEK 293T cell line (Invitrogen, Carlsbad, CA) containing a beta-lactamase reporter gene under the control of a UAS response element was used to screen the Tox21 10K compound library. The cytotoxicity of the Tox21 compound library against the FXR-bla cell line was tested in parallel by measuring the cell viability using CellTiter-Glo assay in the same wells.
# Tox21 Assay Protocol Summary: FXR-bla cells were dispensed at 5000 cells/5uL/well in 1536-well black wall/clear bottom plates using a Multidrop Combi (Thermo Fisher Scientific, Waltham, MA) dispenser. After the assay plates were incubated at 37 C and 5% CO2 for 5 h, 23 nL of compounds dissolved in DMSO, positive controls or DMSO only was transferred to the assay plate by a Pintool station (Kalypsys, San Diego, CA). The assay plates were incubated at 37C for 16 h. After 1 uL of LiveBLAzerTM B/G FRET substrate was added using a Bioraptr Flying Reagent Dispenser (FRD) workstation (Beckman Coulter, Indianapolis, IN), the plates were incubated at room temperature for 2 h, and fluorescence intensity was measured by an Envision plate reader (PerkinElmer, Shelton, CT). For cell viability readout that measures cytotoxicity, 4uL/well of CellTiter-Glo reagent was added into the assay plates using a Bioraptr FRD. After 30 min incubation at room temperature, the luminescence intensity in the plates was measured using a ViewLux plate reader (PerkinElmer).
# On the % scale 0 is the no-effect control and ±100 the full control effect; potency means the concentration at half of the fitted maximal effect.
SMILES,"viability change, negative = cytotoxic",Potency
C=CC(C)(CCC=C(C)C)OC=O (stereo not given),5.68% (inactive),
CCC(COC(=O)CCS)(COC(=O)CCS)COC(=O)CCS,-1.97% (inactive),
Nc1ccc(NCCO)c([N+](=O)[O-])c1,-5.86% (inactive),
CCOC(=O)NNc1ccc(N(CC)CC(C)O)nn1 (stereo not given),-11.7% (inactive),
CCCC[P+](C)(CCCC)CCCC,22.6% [at 81.1 µM] (inactive),
Clc1nnc(Cl)c2ccccc12,10.9% (inactive),
Nc1nc(N)nc(-c2cc(Cl)ccc2Cl)n1,21.8% (inactive),
CC[N+](CC)(CC)CCOC(=O)C(C1CCCC1)C1CCCC1,-1.41% (inactive),
CCCCCC/C=C\CCCCCCCC(=O)O,7.74% (inactive),
CC(C)=CCC1=C(O)c2ccccc2C(=O)C1=O,-17.7% (inactive),
COCCOc1cc2cc(C(=O)NC3CCN(C(C)C)CC3)n(CC(=O)Nc3ccc(Cl)cn3)c2cn1,-9.17% (inactive),
CC(=O)[C@H]1CC[C@H]2[C@@H]3CCC4=CC(=O)CC[C@]4(C)[C@H]3CC[C@]12C,-14% (inactive),
O=C(/C=C/c1ccc(O)c(O)c1)O[C@@H](C(=O)O)[C@@H](OC(=O)/C=C/c1ccc(O)c(O)c1)C(=O)O,-0.138% (inactive),
OC[C@H]1O[C@H](O[C@H]2O[C@H](CO)[C@@H](O)[C@H](O)[C@H]2O)[C@H](O)[C@@H](O)[C@@H]1O,8.72% [at 81.1 µM] (inactive),
O=C(O)O,5.67% [at 5.95 µM] (inactive),
O=C1OC2(c3ccc(O)cc3Oc3cc(O)ccc32)c2ccc(N=C=S)cc21,-8.27% [at 81.1 µM] (inactive),
Cc1ccc(C)cc1,0.542% (inactive),
CCCCCCCC/C=C\CCCCCCCCN,1.59% (inactive),
OCCN1CCN(CCCN2c3ccccc3Sc3ccc(C(F)(F)F)cc32)CC1,,29.8 µM (active)
CCc1cccc(CC)c1NC(=O)CN(CC(=O)O)CC(=O)O,2.24% (inactive),

SMILES,"viability change, negative = cytotoxic",Potency
CCCCN(CCCC)CC(O)c1cc(Cl)cc2c1-c1ccc(Cl)cc1/C2=C/c1ccc(Cl)cc1 (stereo not given),,29.8 µM (active)
CCOC(=O)c1ccc(C2CCC(NC[C@H](O)COc3ccc(O)c(NS(C)(=O)=O)c3)CC2)cc1 (stereo not given in full),,35.9 µM (active)
CCCc1ccc(OCC(=O)N2CCN(C(=O)COc3ccc(CCC)cc3OC)CC2)c(OC)c1,1.13% (inactive),
CC1(C)CC(O)CC(C)(C)N1,44.4% [at 81.1 µM] (inactive),
Cl[Si](Cl)(c1ccccc1)c1ccccc1,0% [at 81.1 µM] (inactive),
Nc1nc(-c2ccccc2)cs1,11% (inactive),
CN(C)C(=O)COC(=O)Cc1ccc(OC(=O)c2ccc(N=C(N)N)cc2)cc1,4.81% (inactive),
Cc1nc2n(c(=O)c1CCN1CCC(c3noc4cc(F)ccc34)CC1)CCCC2,-2.58% (inactive),
C#Cc1ccc(-c2ccccc2F)cc1,19.8% (inactive),
OCC(F)(F)F,26% [at 81.1 µM] (inactive),
CN(C)Cc1ccccc1O,-13% (inactive),
COc1cccc2c1C(=O)c1c(O)c3c(c(O)c1C2=O)C[C@@](O)(C(C)=O)C[C@@H]3O[C@H]1C[C@H](N)[C@H](O)[C@H](C)O1,,55.3 µM (active) and 2.4 nM (active)
O=C(O)c1cccc(C(F)(F)F)c1,1.99% (inactive),
OC[C@@H](O)[C@@H](O)CO,4.6% (inactive),
CCCCC(CC)CN1CN(CC(CC)CCCC)CC(C)(N)C1 (stereo not given),-8.47% (inactive),
Cc1cc(=O)oc2cc(O)cc(O)c12,15.6% [at 81.1 µM] (inactive),
O=C(O)c1ccc2cc(C(=O)O)ccc2c1,-3.38% [at 81.1 µM] (inactive),
Cc1nc(-c2ccc(Cl)cc2)oc1COC(C)(C)C(=O)O,13.3% (inactive),
CN(C)c1ccc(C(=C2C=CC(=[N+](C)C)C=C2)c2ccc(N(C)C)cc2)cc1,,10.9 µM (active) and 19.5 µM (active) and 10.6 µM (active)
COc1ccc(NC(=O)CC(C)=O)cc1,-29.8% (inactive),
